# From PubChem BioAssay
# Activity calls are given as the source filed them. Unless noted, no rule for the calls is given here.
# What was measured:
# [1] = compound effects on lung adenocarcinoma cell viability – A549, calcein-AM fluorescence, 48 h, basal, profiling panel (AID 1162); conditions: higher = more signal; also: test concentration not given here
# [2] = compound effects on differentiated 3T3-L1 adipocyte viability – cell-based, 3T3-L1 adipocytes, calcein-AM fluorescence, 48 h, basal, profiling panel (AID 1163); conditions: 3T3-L1 adipocytes viability, higher = more signal; also: test concentration not given here
# [3] = compound effects on hepatocellular carcinoma cell viability – HepG2, calcein-AM fluorescence, 48 h, basal, profiling panel (AID 1164); conditions: higher = more signal; also: test concentration not given here
# [4] = compound effects on multiple myeloma cell viability – MM1S, calcein-AM fluorescence, 48 h, basal, profiling panel (AID 1165); conditions: higher = more signal; also: test concentration not given here
# [5] = calcein-AM signal in unstimulated myeloma cells – cell-based, calcein-AM fluorescence, 48 h, PK04 Diversity Set, profiling panel (AID 1166); conditions: RPMI8226 myeloma viability, higher = more signal;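 also: cells grown under basal conditions without added stimulus; test concentration not given here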
# [6] = JC-1 mitochondrial signal, unstimulated HepG2 cells – cell-based, JC-1 fluorescence, 24 h, 100 nL compound, profiling panel (AID 1167); conditions: HepG2 mitochondrial potential, higher = more signal; also: test concentration not given here
# [7] = JC-1 mitochondrial signal, unstimulated adipocytes – cell-based, JC-1 fluorescence, 3T3-L1 adipocytes, 24 h, 100 nL compound, profiling panel (AID 1168); conditions: JC-1 mitochondrial fluorescence, higher = more signal, called active from +8 up or from −8 down; also: test concentration not given here
# [8] = JC-1 mitochondrial signal, unstimulated myeloma cells – cell-based, JC-1 fluorescence, RPMI8226, 24 h, 100 nL compound, profiling panel (AID 1169); conditions: JC-1 mitochondrial potential fluorescence, higher = more signal; also: test concentration not given here
# [9] = JC-1 mitochondrial signal, unstimulated MM1S myeloma – cell-based, JC-1 fluorescence, 24 h, 100 nL compound, profiling panel (AID 1170); conditions: MM1S mitochondrial potential, higher = more signal; also: test concentration not given here
# [10] = resazurin metabolic signal in A549 cells – cell-based, resazurin fluorescence, 24 h, PK04 Diversity Set, profiling panel (AID 1171); conditions: A549 viability, higher = more signal, called active from +8 up or from −8 down; also: test concentration not given here
# [11] = resazurin metabolic signal in HepG2 cells – cell-based, resazurin fluorescence, 24 h, PK04 Diversity Set, profiling panel (AID 1172); conditions: HepG2 viability, higher = more signal; also: test concentration not given here
# [12] = budding yeast growth changes without added modifier – OD600, strain BY4716, 24 h, basal condition, primary screen (AID 1173); conditions: S. cerevisiae BY4716 growth, OD600, 24 h; higher = more signal, called active from +8 up or from −8 down
# [13] = viability profiling in MM1S myeloma cells – cell-based, resazurin fluorescence, basal, 24 h, PK04 Diversity Set, profiling panel (AID 1174); conditions: higher = more signal, called active from +8 up or from −8 down; also: test concentration not given here
# [14] = biological target: Dihydroorotate dehydrogenase (quinone), mitochondrial (Plasmodium falciparum (isolate 3D7)) (UniProt Q08210); assay: inhibition of P. falciparum DHODH – biochemical, C-terminal His tag, absorbance 600 nm, primary screen (AID 1175); conditions: PfDHODH enzyme, DCIP absorbance 600 nm; higher = more signal, called active from +8 up or from −8 down;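 also: recombinant parasite enzyme with a five histidine tag at its C terminus; test concentration not given here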
# [15] = inhibition of PAO1 biofilm formation – strain PAO1, LB-PBS medium, absorbance 600 nm, primary screen (AID 1176); also: test concentration not given here; conditions: P. aeruginosa PAO1 growth/biofilm, A600, 12 h; higher = more signal
# [16] = growth modulation of vineyard yeast isolate – strain RM11-1a, OD600, basal, 24 h, primary screen (AID 1177);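 also: cultures grown under basal conditions with no added stressor; test concentration not given here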; conditions: S. cerevisiae RM11-1a growth, OD600, 24 h; higher = more signal, called active from +8 up or from −8 down
# [17] = growth of efflux-deficient E. coli DRC39 – strain DRC39, OD650, 24 h, E. coli filamentation inducers, primary screen (AID 1178);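 also: growth measured as culture turbidity by optical density at 650 nm; test concentration not given here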; conditions: E. coli DRC39 acrAB, higher = more signal, called active from +8 up or from −8 down
# [18] = growth of efflux-deficient E. coli DRC39 – strain DRC39, OD650, 48 h, E. coli filamentation inducers, primary screen (AID 1179);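 also: screen aims at cell division blockers that make cells filament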; conditions: E. coli DRC39 delta-acrAB growth, higher = more signal, called active from +8 up or from −8 down
# [19] = viability profiling in RPMI8226 myeloma cells – cell-based, resazurin fluorescence, basal, 24 h, PK04 Diversity Set, profiling panel (AID 1180); conditions: higher = more signal;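 also: RPMI8826 multiple myeloma cell line at 5000 cells per well; test concentration not given here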
# [20] = biological target: E3 ubiquitin-protein ligase XIAP (Homo sapiens) (UniProt P98170); assay: small molecules binding XIAP protein – biophysical, small-molecule microarray, fluorescence 635 nm, primary screen (AID 1181); conditions: higher = more signal;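 also: score merges 667 nm emission and signal to noise over triplicate slides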
# E3 ubiquitin-protein ligase XIAP (Homo sapiens), sequence (P98170 whole entry, looked up): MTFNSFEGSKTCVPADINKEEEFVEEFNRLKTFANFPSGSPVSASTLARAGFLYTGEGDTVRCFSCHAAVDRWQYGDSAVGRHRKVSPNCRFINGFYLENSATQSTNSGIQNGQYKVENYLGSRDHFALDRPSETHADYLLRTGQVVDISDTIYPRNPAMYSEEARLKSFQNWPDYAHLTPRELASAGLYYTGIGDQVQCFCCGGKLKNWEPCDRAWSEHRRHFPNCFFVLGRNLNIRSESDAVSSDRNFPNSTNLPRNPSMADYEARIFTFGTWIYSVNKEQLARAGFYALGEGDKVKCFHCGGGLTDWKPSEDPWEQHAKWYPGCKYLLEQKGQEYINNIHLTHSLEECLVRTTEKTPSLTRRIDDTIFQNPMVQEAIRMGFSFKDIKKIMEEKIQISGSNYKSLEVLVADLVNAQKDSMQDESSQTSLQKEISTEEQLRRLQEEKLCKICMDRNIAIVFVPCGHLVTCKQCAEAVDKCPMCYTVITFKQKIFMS
# Dihydroorotate dehydrogenase (quinone), mitochondrial (Plasmodium falciparum (isolate 3D7)), sequence (Q08210 whole entry, looked up): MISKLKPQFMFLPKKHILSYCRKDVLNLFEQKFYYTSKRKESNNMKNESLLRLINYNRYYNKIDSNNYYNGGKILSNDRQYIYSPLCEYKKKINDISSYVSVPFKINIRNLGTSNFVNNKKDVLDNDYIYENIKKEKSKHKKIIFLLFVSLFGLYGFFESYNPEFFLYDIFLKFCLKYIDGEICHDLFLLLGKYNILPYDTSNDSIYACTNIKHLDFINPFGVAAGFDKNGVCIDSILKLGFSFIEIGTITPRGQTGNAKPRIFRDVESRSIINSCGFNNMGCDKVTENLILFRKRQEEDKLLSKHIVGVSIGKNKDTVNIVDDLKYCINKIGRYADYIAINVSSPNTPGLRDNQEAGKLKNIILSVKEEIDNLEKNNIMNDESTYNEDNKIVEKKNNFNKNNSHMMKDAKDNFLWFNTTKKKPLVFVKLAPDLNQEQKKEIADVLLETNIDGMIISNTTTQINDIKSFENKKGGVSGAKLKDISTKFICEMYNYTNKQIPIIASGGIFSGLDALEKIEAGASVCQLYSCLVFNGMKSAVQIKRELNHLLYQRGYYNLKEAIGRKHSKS
compound,measurement,setting,value
[N-]=[N+]=NCc1ccccc1[C@H]1OC(c2ccc(OCCCO)cc2)=N[C@@]1(CCS(=O)(=O)c1ccccc1)C(=O)NCCN1CCOCC1,z-score,[1],1.69
same,z-score,[2],-0.328
same,z-score,[3],1.14
same,z-score,[4],-1.03
same,z-score,[5],0.511
same,z-score,[6],0.418
same,z-score,[7],-0.221 (inactive)
same,z-score,[8],-0.556
same,z-score,[9],-0.801
same,z-score,[10],0.0651 (inactive)
same,z-score,[11],-0.152
same,z-score,[12],0.256 (inactive)
same,z-score,[13],0.285 (inactive)
same,composite z-score,[14],0.12 (inactive)
same,z-score,[15],1.13 (inactive)
same,z-score,[16],-0.199 (inactive)
same,z-score,[17],-0.178 (inactive)
same,z-score,[18],-0.35 (inactive)
same,z-score,[19],0.548
same,composite z-score,[20],-0.115
O=C1OC[C@@H](c2ccccc2)n2cc(/C=C/c3ccccc3)cc21,z-score,[1],-0.235
same,z-score,[2],1.75
same,z-score,[3],-0.202
same,z-score,[4],-0.472
same,z-score,[5],-0.597
same,z-score,[6],-0.564
same,z-score,[7],0.156 (inactive)
same,z-score,[8],-0.161
same,z-score,[9],-0.735
same,z-score,[10],0.229 (inactive)
same,z-score,[11],-0.295
same,z-score,[12],-2.5 (inactive)
same,z-score,[13],0.539 (inactive)
same,composite z-score,[14],-2.31 (inactive)
same,z-score,[15],-0.353 (inactive)
same,z-score,[16],0.561 (inactive)
same,z-score,[17],-0.0891 (inactive)
same,z-score,[18],-0.733 (inactive)
same,z-score,[19],-0.302
same,composite z-score,[20],-0.286
COC(=O)C(CC#Cc1ccc2c(c1)[C@]1(C(=O)N2)[C@H](c2ccccc2OCCO)N2[C@H](c3ccccc3)[C@H](c3ccccc3)OC(=O)[C@H]2[C@@H]1C(=O)N1CCN(c2ncccn2)CC1)C(=O)OC,z-score,[1],-0.071
same,z-score,[2],-1.46
same,z-score,[3],0.496
same,z-score,[4],-3.23
same,z-score,[5],-4.35
same,z-score,[6],-0.735
same,z-score,[7],0.181 (inactive)
same,z-score,[8],-1.11
same,z-score,[9],-1.92
same,z-score,[10],0.103 (inactive)
same,z-score,[11],-0.0452
same,z-score,[12],2.09 (inactive)
same,z-score,[13],-0.935 (inactive)
same,composite z-score,[14],-16.6 (active)
same,z-score,[15],2.29 (inactive)
same,z-score,[16],3.65 (inactive)
same,z-score,[17],0.236 (inactive)
same,z-score,[18],-0.11 (inactive)
same,z-score,[19],-4.73
same,composite z-score,[20],0.306
C[N+](C)(C)CCCC[C@@H]1NC(=O)[C@H]2C[C@@H](C(=O)O)[C@@H](c3ccc(O)cc3)N2C1=O,z-score,[1],0.434
same,z-score,[2],0.291
same,z-score,[3],0.0336
same,z-score,[4],-3.12
same,z-score,[5],0.442
same,z-score,[6],1.93
same,z-score,[7],-0.301 (inactive)
same,z-score,[8],-0.2
same,z-score,[9],-1.26
same,z-score,[10],0.554 (inactive)
same,z-score,[11],0.363
same,z-score,[12],-1.58 (inactive)
same,z-score,[13],1.03 (inactive)
same,composite z-score,[14],-0.406 (inactive)
same,z-score,[15],0.475 (inactive)
same,z-score,[16],-0.944 (inactive)
same,z-score,[17],1.38 (inactive)
same,z-score,[18],1.57 (inactive)
same,z-score,[19],0.925
same,composite z-score,[20],-0.0595
COc1ccc([Si](C)(C)[C@@H]2[C@@H](CC(=O)N3CCC[C@H]3CO)O[C@]3(C(=O)N(Cc4cccc(N5C(=O)c6cccc7cccc5c67)c4)c4ccccc43)[C@H]2C)cc1,z-score,[1],-1.07
same,z-score,[2],1.29
same,z-score,[3],-3.23
same,z-score,[4],-2.44
same,z-score,[5],-4.33
same,z-score,[6],-0.907
same,z-score,[7],0.522 (inactive)
same,z-score,[8],-1.05
same,z-score,[9],-1.01
same,z-score,[10],-1.53 (inactive)
same,z-score,[11],-0.49
same,z-score,[12],0.313 (inactive)
same,z-score,[13],-1.84 (inactive)
same,composite z-score,[14],-1.54 (inactive)
same,z-score,[15],0.343 (inactive)
same,z-score,[16],0.0797 (inactive)
same,z-score,[17],0.995 (inactive)
same,z-score,[18],0.787 (inactive)
same,z-score,[19],-1.53
same,composite z-score,[20],0.0834
Cc1ccc(S[C@]2(C(=O)NC3CC3)CC(=O)N(C3Cc4ccccc4C3)[C@@H]2c2ccc(CO)cc2I)cc1,z-score,[1],0.828
same,z-score,[2],0.689
same,z-score,[3],0.193
same,z-score,[4],-2.21
same,z-score,[5],-1.9
same,z-score,[6],-0.24
same,z-score,[7],-0.411 (inactive)
same,z-score,[8],-0.502
same,z-score,[9],-0.499
same,z-score,[10],0.395 (inactive)
same,z-score,[11],-0.386
same,z-score,[12],-4.29 (inactive)
same,z-score,[13],-2.54 (inactive)
same,composite z-score,[14],0.282 (inactive)
same,z-score,[15],0.0493 (inactive)
same,z-score,[16],0.283 (inactive)
same,z-score,[17],0.112 (inactive)
same,z-score,[18],-0.266 (inactive)
same,z-score,[19],-1.24
same,composite z-score,[20],-0.174
COC(=O)[C@@]1(Cc2ccc(F)cc2)[C@H]2c3cc(C(=O)N(C)C)n(CCF)c3C[C@H]2CN1C(=O)c1ccccc1,z-score,[1],-0.063
same,z-score,[2],-0.138
same,z-score,[3],0.121
same,z-score,[4],0.066
same,z-score,[5],0.266
same,z-score,[6],-0.0126
same,z-score,[7],0.696 (inactive)
same,z-score,[8],-0.37
same,z-score,[9],0.328
same,z-score,[10],-0.957 (inactive)
same,z-score,[11],0.0085
same,z-score,[12],0.0276 (inactive)
same,z-score,[13],-0.182 (inactive)
same,composite z-score,[14],-0.54 (inactive)
same,z-score,[15],0.7 (inactive)
same,z-score,[16],-0.5 (inactive)
same,z-score,[17],0.783 (inactive)
same,z-score,[18],0.459 (inactive)
same,z-score,[19],0.034
same,composite z-score,[20],0.179
CCCCN1CC=CC23O[C@@H]4/C=C\CCC(C)OC(=O)C4[C@H]2C(=O)N(CCO)[C@@H]3C1=O (stereo not given in full),z-score,[1],-0.266
same,z-score,[2],0.555
same,z-score,[3],-0.406
same,z-score,[4],-0.0157
same,z-score,[5],-1.19
same,z-score,[6],0.0609
same,z-score,[7],-0.0386 (inactive)
same,z-score,[8],0.881
same,z-score,[9],0.213
same,z-score,[10],0.265 (inactive)
same,z-score,[11],1
same,z-score,[12],0.256 (inactive)
same,z-score,[13],0.498 (inactive)
same,composite z-score,[14],-0.252 (inactive)
same,z-score,[15],0.0279 (inactive)
same,z-score,[16],-0.348 (inactive)
same,z-score,[17],0.32 (inactive)
same,z-score,[18],-0.178 (inactive)
same,z-score,[19],0.82
same,composite z-score,[20],0.0026
